For 21 compounds, activity change, negative = activation results are on record in PubChem BioAssay AID504617 (Sanford-Burnham Center for Chemical Genomics, 2011).

SMILES strings stand for the structures. The list shows a part of the results. Unmarked numbers belong to inactive results. The source made the active and inactive calls.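 Rule for the calls: active = mean activity change at or below -40%, meaning activation of 40% or more, at 20 µM; inactive = the rest.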

This test deals with Apoptotic protease-activating factor 1 (Homo sapiens) (UniProt O14727). As to the kind of experiment: enhancers of apoptosome-driven caspase-3 activity – biochemical, fluorescence, DEVD-Rh110, 20 µM, confirmation (AID 504617). The following applies: reconstituted apoptosome caspase-3 activity, at 20 µM, stronger effect = lower value.
Apoptotic protease-activating factor 1 (Homo sapiens), sequence (O14727 whole entry, looked up): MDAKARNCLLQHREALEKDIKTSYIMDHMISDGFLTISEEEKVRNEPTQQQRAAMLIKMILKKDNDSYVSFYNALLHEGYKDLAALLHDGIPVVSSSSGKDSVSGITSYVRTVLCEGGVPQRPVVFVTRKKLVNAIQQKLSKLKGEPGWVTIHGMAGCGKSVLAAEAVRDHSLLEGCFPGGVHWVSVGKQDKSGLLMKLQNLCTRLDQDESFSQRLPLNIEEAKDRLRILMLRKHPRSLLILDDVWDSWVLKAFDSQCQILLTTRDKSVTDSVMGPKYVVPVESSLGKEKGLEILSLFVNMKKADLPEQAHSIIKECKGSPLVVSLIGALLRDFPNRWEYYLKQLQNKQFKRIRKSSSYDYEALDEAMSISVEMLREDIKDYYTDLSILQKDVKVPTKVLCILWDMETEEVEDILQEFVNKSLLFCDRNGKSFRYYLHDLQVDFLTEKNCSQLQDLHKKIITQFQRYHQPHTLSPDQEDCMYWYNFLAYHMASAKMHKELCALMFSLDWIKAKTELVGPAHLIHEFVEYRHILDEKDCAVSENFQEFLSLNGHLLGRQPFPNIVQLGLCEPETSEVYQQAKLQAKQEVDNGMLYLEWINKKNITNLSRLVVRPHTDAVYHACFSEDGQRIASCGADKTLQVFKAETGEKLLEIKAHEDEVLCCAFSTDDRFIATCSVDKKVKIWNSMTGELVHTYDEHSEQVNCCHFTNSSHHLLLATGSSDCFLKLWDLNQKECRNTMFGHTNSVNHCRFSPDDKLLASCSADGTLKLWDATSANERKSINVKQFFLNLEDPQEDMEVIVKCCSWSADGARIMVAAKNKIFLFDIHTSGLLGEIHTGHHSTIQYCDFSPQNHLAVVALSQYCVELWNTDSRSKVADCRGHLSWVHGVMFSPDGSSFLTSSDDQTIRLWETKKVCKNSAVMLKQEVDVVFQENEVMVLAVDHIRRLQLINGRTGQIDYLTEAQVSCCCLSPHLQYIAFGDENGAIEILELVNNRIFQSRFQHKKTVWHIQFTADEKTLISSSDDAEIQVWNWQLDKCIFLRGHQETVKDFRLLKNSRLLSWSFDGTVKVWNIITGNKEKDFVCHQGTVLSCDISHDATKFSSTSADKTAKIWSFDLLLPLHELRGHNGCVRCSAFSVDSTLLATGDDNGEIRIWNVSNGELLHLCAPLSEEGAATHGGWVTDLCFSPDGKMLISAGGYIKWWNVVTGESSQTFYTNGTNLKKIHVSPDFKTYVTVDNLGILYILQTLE
On to `COc1ccc(C2CC(c3ccccc3)Nc3ncnn32)cc1` (stereo unspecified), for which the activity change, negative = activation was 8.21%.
The same measure for `CCOCCc1c(O)nc(SCC(=O)NCc2ccco2)[nH]c1=O`: 7%; for `COC(=O)C(C)N(C#N)c1nc(C)nc(C)n1` (stereo unspecified): 10.4%; for `O=c1[nH]c2c(c(=O)n1Cc1ccccc1)CCC2`: 11%.
For `O=C(CCc1ccccc1)NNC(=O)c1ccc(Br)cc1` the value was 5.47%; for `O=C(CN1C(=O)C2C3C=CC(C3)C2C1=O)NCCc1ccccc1Cl` (stereo unspecified), 10.8%.
For `COc1ccc(S(=O)(=O)N2CCCCC2)cc1NC(=O)c1cc([N+](=O)[O-])ccc1N1CCOCC1` the value was 13.5%; for `C=CC1=C(C(=O)O)N2C(=O)[C@@H](NC(=O)/C(=N/OCC(=O)O)c3csc(N)n3)[C@H]2SC1`, -113% (active); for `Cc1nn(CC(=O)Nc2ccc(C#N)cc2)c(C)c1[N+](=O)[O-]`, -10.5%.
Take `CC(C)N1CCC(NC(=O)Nc2ccccc2)CC1`: the activity change, negative = activation is 9.51%.
Take `CC(C)OCCCNC(=S)N1CCC(C(=O)c2ccc3c(c2)OCCO3)CC1`: the activity change, negative = activation was 17.5%.
As for `COc1ccccc1OCC(=O)Nc1c2c(nn1-c1ccc(F)cc1)CS(=O)(=O)C2`, the activity change, negative = activation was 9.31%.
As for `Brc1ccc(/C=N/N2CCN(C3c4ccccc4-c4ccccc43)CC2)s1`, the activity change, negative = activation was 4.14%.
For `Cc1cc(NC(=O)c2cccc(N3C(=O)CCC3=O)c2)no1` the value was 4.77%.
On to `CCOc1ccc(N=C2NC(=O)S/C2=C\c2ccc(O)cc2)cc1`, for which the activity change, negative = activation is -7.41%.
For `O=[N+]([O-])c1ccc2nc(-c3ccccn3)[nH]c2c1` the value was 9.21%.
For `COC(CNC(=O)Cn1ncc2ccsc2c1=O)OC` the value was 10.8%; for `Clc1cccc(-c2nc3nc4ccccc4nc3n2Cc2ccco2)c1`, 21.3%.
Regarding `Cc1ccc(Nc2nc(CSc3nnc(-c4ccncc4)n3-c3ccccc3C)cs2)cc1`, the activity change, negative = activation was 26.5%.
For `CC1COc2ccccc2N1C(=O)c1cccnc1Cl` (stereo unspecified) the value was 6.25%.
For `CN(C)S(=O)(=O)c1ccc(C(=O)NCCN=C2NS(=O)(=O)c3ccccc32)cc1` the value was 4.07%.
